Experimental data as given in the supplement of paper PMC11732987, “Enantioselective OTUD7B fragment discovery through chemoproteomics screening and high-throughput optimisation” (Communications Chemistry, 2025).

Columns and labels:
Test in all cases: log2 ratio of Biotin-Ahx-Ub-VS probe labelling (fragment/DMSO); higher = less target engagement (more negative = stronger competition), active = hit call of the paper (q ≤ 0.05, log2 ratio ≤ -1)
Details in all cases: compound concentration: 200 uM; treatment time: 3 h
USP34 = USP34 (UniProt Q70CQ2)
How it was run: (§1)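 Labelling with Biotin-Ahx-Ub-VS (0.5 µM final, 1 h) followed a 3 h triplicate treatment of HEK293T lysate (495 µg per sample, Tris/CHAPS/IGEPAL buffer with protease inhibitors) with fragment at 200 µM or vehicle. Labelled DUBs were NeutrAvidin-enriched, digested with LysC and trypsin, and run by diaPASEF LC-MS/MS. The values, average log2 fragment/vehicle ratios by unpaired t-test, come from global-median-normalised Spectronaut label-free quantities. Proteins with ≥2 unique peptides were used.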

USP36 = target: T1, USP36 (UniProt Q9P275)
T1 sequence (whole entry): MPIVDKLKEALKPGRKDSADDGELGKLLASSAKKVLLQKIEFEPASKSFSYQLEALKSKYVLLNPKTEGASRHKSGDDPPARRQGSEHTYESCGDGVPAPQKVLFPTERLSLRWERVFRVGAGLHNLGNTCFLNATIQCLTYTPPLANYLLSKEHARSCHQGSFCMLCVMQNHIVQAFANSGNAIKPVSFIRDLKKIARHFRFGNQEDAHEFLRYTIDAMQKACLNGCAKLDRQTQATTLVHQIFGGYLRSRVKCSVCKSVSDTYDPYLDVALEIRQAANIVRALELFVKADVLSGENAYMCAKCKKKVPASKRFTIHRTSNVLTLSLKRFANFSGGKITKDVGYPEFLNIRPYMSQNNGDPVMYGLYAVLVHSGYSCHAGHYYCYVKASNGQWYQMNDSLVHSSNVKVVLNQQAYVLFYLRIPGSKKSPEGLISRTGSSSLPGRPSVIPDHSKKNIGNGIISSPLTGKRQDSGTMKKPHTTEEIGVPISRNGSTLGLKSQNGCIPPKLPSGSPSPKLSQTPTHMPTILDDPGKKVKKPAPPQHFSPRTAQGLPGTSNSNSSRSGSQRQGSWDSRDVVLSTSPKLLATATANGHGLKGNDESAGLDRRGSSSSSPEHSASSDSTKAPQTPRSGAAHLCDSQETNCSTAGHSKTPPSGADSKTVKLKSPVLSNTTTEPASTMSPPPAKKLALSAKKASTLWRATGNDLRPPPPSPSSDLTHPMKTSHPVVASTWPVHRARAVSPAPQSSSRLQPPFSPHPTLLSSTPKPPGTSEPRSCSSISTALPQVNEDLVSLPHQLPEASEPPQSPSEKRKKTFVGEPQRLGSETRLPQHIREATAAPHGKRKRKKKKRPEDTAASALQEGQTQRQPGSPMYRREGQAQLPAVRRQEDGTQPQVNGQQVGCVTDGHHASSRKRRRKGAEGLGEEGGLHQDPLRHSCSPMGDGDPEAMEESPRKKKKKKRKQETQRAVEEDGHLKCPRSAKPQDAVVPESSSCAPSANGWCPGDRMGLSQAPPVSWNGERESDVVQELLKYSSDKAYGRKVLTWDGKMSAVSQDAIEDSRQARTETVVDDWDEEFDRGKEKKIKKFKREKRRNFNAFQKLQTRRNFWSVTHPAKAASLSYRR
How it was run: as §1

USP38 = target: T2, USP38 (UniProt Q8NB14)
T2 sequence (whole entry): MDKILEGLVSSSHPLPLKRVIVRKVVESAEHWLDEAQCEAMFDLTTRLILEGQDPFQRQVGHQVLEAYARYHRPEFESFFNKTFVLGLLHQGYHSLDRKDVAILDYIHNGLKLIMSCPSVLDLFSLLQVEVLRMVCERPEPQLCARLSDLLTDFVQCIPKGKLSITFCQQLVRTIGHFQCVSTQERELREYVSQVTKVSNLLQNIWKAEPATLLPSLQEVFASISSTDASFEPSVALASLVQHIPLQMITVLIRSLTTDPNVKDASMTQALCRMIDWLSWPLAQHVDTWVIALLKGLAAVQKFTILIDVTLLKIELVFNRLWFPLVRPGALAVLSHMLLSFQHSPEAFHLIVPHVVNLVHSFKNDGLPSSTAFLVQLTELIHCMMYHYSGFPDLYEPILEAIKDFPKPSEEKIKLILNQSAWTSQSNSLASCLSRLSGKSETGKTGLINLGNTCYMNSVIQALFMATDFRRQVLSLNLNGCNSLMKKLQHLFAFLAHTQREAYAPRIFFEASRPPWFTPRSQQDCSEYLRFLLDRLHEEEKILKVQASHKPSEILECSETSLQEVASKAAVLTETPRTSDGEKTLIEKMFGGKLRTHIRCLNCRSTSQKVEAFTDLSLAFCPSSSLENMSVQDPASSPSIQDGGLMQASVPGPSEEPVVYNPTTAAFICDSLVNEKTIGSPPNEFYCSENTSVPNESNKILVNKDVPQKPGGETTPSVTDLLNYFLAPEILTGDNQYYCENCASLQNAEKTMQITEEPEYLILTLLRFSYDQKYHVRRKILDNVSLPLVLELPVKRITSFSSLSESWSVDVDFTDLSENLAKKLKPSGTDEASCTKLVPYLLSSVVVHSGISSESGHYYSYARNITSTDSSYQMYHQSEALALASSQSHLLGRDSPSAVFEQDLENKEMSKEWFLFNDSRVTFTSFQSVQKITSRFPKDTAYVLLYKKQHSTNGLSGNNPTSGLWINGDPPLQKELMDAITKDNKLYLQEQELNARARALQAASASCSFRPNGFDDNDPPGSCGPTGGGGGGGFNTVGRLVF
How it was run: as §1

USP39 = target: T3, USP39 (UniProt Q53GS9)
T3 sequence (whole entry): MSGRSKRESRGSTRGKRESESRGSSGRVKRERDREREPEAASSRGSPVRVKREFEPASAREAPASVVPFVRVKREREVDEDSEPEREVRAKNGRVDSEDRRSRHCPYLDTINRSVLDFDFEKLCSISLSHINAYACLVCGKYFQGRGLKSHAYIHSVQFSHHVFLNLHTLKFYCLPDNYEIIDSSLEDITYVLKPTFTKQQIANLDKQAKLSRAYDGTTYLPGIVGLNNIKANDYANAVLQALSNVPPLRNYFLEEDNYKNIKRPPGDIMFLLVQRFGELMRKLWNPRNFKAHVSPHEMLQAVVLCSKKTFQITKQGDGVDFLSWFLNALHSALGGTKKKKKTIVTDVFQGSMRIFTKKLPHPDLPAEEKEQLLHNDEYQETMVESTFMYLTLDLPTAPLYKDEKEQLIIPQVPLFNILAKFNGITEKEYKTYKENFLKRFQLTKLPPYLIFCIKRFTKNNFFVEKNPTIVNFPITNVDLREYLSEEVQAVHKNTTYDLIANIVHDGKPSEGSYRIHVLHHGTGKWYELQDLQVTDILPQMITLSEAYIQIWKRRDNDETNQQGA
How it was run: as §1

USP4 = target: T4, USP4 (UniProt Q13107)
T4 sequence (whole entry): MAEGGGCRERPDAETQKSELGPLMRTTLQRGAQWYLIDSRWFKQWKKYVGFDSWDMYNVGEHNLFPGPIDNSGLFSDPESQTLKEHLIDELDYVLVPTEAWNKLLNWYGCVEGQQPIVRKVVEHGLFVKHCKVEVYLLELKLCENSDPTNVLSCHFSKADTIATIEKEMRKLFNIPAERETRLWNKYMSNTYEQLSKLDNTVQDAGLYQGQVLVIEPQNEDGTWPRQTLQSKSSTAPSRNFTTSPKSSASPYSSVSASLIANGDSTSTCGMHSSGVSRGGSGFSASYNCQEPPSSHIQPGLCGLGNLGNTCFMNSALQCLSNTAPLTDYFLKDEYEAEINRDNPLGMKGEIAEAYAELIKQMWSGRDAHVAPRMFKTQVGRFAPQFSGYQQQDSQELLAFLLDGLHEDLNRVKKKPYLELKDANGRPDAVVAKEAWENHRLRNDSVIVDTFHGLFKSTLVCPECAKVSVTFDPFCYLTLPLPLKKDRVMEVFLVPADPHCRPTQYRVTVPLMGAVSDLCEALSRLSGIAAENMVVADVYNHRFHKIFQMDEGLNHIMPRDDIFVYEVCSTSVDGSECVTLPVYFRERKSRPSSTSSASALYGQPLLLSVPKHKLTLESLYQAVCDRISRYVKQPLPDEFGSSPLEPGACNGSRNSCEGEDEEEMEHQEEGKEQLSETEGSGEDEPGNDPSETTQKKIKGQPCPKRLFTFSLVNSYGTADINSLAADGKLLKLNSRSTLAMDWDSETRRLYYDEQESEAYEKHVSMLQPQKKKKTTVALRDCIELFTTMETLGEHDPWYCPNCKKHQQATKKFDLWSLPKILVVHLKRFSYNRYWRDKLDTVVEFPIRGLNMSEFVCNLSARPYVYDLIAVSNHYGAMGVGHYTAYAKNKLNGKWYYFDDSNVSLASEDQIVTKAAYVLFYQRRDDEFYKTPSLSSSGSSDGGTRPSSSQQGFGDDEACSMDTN
How it was run: as §1

Measured: log2 ratio of Biotin-Ahx-Ub-VS probe labelling

Chain of USP34 (Q70CQ2 whole entry, the tested form may be a part): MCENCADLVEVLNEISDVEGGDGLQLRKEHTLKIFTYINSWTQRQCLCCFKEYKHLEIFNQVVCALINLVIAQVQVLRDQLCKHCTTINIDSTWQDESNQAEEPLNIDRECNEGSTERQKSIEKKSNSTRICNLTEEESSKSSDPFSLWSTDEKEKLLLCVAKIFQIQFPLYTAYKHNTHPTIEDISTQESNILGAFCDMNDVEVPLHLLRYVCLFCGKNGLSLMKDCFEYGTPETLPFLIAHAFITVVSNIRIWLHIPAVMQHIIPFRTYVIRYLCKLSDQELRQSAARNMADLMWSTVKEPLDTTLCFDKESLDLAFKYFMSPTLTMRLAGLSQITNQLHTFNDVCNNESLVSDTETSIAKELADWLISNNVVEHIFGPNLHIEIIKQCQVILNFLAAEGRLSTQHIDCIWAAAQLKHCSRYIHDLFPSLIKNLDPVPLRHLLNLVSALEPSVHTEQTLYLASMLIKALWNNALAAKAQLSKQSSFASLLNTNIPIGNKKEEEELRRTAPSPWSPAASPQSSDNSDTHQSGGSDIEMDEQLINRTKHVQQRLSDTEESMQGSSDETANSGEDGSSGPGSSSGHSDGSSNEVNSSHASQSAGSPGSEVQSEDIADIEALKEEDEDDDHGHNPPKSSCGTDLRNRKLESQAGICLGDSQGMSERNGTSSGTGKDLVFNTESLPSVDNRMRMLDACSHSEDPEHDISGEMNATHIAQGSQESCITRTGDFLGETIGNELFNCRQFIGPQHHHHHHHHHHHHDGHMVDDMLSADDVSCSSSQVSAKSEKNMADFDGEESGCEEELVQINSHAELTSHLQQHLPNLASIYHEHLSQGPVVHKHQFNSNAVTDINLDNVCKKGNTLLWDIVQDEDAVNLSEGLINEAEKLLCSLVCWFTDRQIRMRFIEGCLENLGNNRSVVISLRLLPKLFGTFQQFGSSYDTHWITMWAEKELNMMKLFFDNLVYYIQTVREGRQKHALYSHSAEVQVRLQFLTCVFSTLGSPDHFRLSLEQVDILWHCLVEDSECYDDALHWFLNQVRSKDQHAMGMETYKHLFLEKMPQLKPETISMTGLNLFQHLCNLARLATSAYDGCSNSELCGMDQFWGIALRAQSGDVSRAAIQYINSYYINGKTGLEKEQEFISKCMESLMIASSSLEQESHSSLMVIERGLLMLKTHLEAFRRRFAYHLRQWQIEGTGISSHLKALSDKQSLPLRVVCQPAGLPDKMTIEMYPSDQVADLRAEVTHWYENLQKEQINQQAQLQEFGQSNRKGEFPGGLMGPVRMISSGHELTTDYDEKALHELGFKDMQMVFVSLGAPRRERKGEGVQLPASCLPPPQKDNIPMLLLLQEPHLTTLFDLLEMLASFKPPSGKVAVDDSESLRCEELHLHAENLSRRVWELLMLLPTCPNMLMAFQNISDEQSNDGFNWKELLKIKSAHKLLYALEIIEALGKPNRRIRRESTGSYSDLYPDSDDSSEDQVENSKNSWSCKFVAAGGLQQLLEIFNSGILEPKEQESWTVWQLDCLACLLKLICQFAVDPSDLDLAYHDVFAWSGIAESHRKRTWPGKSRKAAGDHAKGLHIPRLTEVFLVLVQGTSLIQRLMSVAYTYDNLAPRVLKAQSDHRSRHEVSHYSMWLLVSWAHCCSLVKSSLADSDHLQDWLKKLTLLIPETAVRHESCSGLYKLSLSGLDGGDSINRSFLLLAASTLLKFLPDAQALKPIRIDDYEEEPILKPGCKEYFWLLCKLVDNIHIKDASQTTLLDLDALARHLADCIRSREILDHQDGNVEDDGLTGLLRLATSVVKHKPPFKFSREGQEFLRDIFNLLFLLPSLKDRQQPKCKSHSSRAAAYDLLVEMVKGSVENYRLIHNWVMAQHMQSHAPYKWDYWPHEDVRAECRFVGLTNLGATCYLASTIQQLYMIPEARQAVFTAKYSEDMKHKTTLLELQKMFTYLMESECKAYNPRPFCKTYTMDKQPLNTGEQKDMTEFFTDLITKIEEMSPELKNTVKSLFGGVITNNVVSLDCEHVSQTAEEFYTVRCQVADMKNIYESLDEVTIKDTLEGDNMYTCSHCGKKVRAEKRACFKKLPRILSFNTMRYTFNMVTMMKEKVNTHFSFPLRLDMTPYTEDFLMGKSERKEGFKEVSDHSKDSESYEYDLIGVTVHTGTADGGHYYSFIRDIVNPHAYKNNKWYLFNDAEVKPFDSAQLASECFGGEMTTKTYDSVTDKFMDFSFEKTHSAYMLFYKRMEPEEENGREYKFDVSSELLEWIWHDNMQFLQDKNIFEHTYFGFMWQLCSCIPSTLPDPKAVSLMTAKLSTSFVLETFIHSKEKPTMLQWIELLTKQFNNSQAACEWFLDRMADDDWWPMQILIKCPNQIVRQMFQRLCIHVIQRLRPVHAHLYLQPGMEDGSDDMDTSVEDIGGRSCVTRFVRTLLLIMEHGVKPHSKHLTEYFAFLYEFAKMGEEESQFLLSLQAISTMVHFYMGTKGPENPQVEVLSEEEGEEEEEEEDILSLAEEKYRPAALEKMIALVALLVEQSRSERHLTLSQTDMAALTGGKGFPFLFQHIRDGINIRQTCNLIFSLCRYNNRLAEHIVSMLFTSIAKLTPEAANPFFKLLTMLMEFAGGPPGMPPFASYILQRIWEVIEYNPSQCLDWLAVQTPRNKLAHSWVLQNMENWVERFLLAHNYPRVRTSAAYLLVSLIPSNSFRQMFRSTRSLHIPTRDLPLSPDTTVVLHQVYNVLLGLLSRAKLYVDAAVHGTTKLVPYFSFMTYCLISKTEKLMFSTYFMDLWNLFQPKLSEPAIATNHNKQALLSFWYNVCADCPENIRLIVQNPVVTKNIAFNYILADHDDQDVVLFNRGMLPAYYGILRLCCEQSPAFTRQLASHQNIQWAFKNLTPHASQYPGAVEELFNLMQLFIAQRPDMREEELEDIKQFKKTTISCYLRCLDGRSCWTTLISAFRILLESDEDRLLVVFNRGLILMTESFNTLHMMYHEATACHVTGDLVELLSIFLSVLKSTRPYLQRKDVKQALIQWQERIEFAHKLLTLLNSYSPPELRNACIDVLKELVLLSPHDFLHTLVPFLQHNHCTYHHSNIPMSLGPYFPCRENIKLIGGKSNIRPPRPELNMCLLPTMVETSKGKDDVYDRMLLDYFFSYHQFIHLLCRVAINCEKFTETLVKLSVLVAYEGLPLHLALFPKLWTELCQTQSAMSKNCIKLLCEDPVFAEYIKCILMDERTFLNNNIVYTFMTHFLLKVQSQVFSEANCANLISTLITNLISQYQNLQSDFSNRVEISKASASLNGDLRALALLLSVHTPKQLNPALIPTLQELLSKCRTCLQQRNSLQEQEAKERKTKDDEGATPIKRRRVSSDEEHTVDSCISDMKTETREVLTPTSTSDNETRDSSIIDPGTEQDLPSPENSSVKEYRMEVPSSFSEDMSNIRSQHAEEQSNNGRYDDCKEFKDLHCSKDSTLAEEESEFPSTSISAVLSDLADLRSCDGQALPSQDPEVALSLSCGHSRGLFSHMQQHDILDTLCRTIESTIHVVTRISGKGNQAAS

O=C(CCl)NC1CCS(=O)(=O)c2ccccc21 (stereo not given)
inactive: USP34 -0.0259 | USP36 -0.0862 | USP38 -0.432 | USP39 -0.117 | USP4 -0.0115
